# Test results published in PubChem BioAssay AID652180 (National Center for Advancing Translational Sciences (NCATS), 2013).
# Records with an inconclusive call do not appear. A number with no mark means an inactive call. Activity calls are given as the source filed them. Calls come from the whole dose curve; as a rule, active = well fitted inhibition curve with a large enough effect; inconclusive = small, poorly fitted or top-dose-only effect; inactive = no such curve, though single readings can be large or run the other way.
# Assay: qHTS Assay for Lipid Storage Modulators: 3T3L1 Assay against Probe and Analogs
# Details: 3T3-L1 lipid droplets, BODIPY imaging, oleic acid, 18-24 h; series mostly up to 46.1 µM; activity change, negative = decreased lipid storage: at the top concentration
# From the text: Storing lipids as a reservoir for energy or the anabolism of elementary metabolites is a common feature of probably all cells and is conserved from bacteria to humans. The universal cellular lipid storage organelle is the so-called lipid storage droplet (LD). Although ubiquitous, LDs share a simple structure composed of a hydrophobic core that harbors the storage lipids, which is shielded by a droplet-specific phospholipid monolayer to which proteins are attached. The current model of LD biogenesis involves an incorporation of the lipid core into the membrane leaflets of the endoplasmic reticulum (ER) followed by a subsequent budding-like maturation of a LD, which ultimately pinches off. Once released, LD volume can increase by localized lipogenesis or fusion of existing droplets. Storage lipids are re-mobilized enzymatically by lipase activity. Lipase regulation in the adipocyte is heavily studied and involves multiple components including catecholamine signaling, the LD-associated proteins Perilipin and comparative gene identification-58 (CGI-58) and at least two lipases named hormone sensitive lipase (HSL) and adipocyte triglyceride lipase (ATGL). LD regulation outside of the adipocyte is poorly understood and only few components are known. However, there is an urgent need to learn more about ectopic fat depots as mislocalized storage of lipids, for example in the liver or muscle, is an eminent health problem associated with insulin resistance or the metabolic syndrome. We developed a laser-scanning cytometer assay to enable 1,536-well screening and combined the results of the small molecules screen with an RNAi database based on lipid storage. In this assay we tested analogs of the probe against a mammalian cell line (3T3L1), to see if these small molecules could disrupt lipid storage. NIH Molecular Libraries Probe Production Centers Network [MLPCN] NIH Chemical Genomics Center [NCGC] MLPCN Grant: MH085686 Assay Submitter (PI): Mathias Beller, Max-Planck-Institut fur Biophysikalische Chemie
# 3T3L1 cells were obtained from ATCC (CL-173). 4 uL of cells at 1.25 X 105 cell/mL were dispensed into 1536 well Poly-D-Lysine coated black with clear bottom imaging plates (Corning, #7356) to obtain 500 cells/well, and cultured at 37 °C, 95% humidity, and 5% CO2 overnight. The culture medium used was OPTI-MEM containing 5% fetal bovine serum (FBS). Triacsin C (Sigma-Aldrich T-4540), an inhibitor of long-chain fatty acyl CoA synthetase that blocks synthesis of triglycerides, was used as a positive control for lipid under-storage. A total of 23 nL of compounds dissolved in DMSO at different concentrations were transferred to the assay plates using a Kalypsys 1536-pin tool, the final DMSO concentration was 0.46%. One microliter of oleic acid at 400 uM (Calbiochem, #4954) was added to induce lipid droplet formation in the cells, and the plates were lidded. After 18-24 hours of incubation at 37 °C, 95% humidity, and 5% CO2, cells were fixed (8 % paraformaldehyde in PBS, 30 min, room temperature), washed three times with PBS, then stained for lipid droplet and nucleus using 4uL of PBS solution containing BODIPY lipid dye 493/503 (1:2000 dilution, Life Technologies, #3922) and Hoechst 33342 (1:1000, Life Technologies, #H3570) with Washer dispenser EL406(Biotek). Images were acquired using InCell 2000 (GE). Number of cells, number of lipids and sizes of lipids were analysis using GE Investigator software.
SMILES,"activity change, negative = decreased lipid storage",Potency
COc1nc(-c2ccc3c(c2)OCO3)n(-c2ccc(NC(=O)CSc3ccccc3)cc2)n1,6.57%,–
O=C(NC1CCCc2c1cnn2-c1ccc(F)cc1F)c1cnccn1 (stereo not given),81.4%,–
CCOc1ccc(CCNC(=O)c2cc3sccc3n2CC=C(C)C)cc1OCC,–,833 nM (active)
CCOc1ccc(CCNC(=O)c2cc3ccccc3n2Cc2ccc(Cl)c(F)c2)cc1OCC,–,18.7 nM (active)
O=C(NC1CCCc2c1cnn2-c1ccc(F)cc1F)C1CCCCC1 (stereo not given),103%,–
CC(C)(C)OC(=O)NC1CCCc2c1cnn2-c1ccc(F)cc1F (stereo not given),54.4%,–
CCOc1ccc(CCNC(=O)c2cnon2)cc1OCC,-17.2%,–
O=C(NC1CCCc2c1cnn2-c1ccc(F)cc1F)c1ccc(C(=O)c2ccccc2)cc1 (stereo not given),36.4%,–
O=C(NC1CCCc2c1cnn2-c1ccc(F)cc1F)c1ccc(C2(C(F)(F)F)N=N2)cc1 (stereo not given),78.7%,–
CC(C)(NC(=O)Nc1ccccc1Cl)C(=O)N1CCC(C(=O)O)CC1,-34.4%,–
O=C(NC1CCCc2c1cnn2-c1ccc(F)cc1F)c1ccccc1 (stereo not given),–,inactive
O=C(NC1CCCc2c1cnn2-c1ccc(F)cc1F)c1ccccn1 (stereo not given),–,inactive
CCOC(=O)C1CCN(C(=O)C(C)(C)NC(=O)Nc2ccc(N)cc2)CC1,17.4%,–
O=C(NC1CCCc2c1cnn2-c1ccc(O)cc1)c1ccccn1 (stereo not given),-19.4%,–
CC1=C(C(=O)NC2CCCc3c2cnn3-c2ccc(F)cc2F)OCCO1 (stereo not given),29.3%,–
CCOc1ccc(CCNC(=O)c2cc3sccc3n2C(C)C)cc1OCC,–,29.6 nM (active)
C[C@@H](NCCCc1cccc(C(F)(F)F)c1)c1cccc2ccccc12,-104%,–
O=C(NC1CCCc2c1cnn2-c1ccc(F)cc1F)c1cccs1 (stereo not given),–,inactive
CCOC(=O)C1CCN(C(=O)C(C)(C)NC(=O)Nc2ccc(F)c(F)c2)CC1,-37.2%,–
CCOc1ccc(CCNC(=O)C2=C(C)OCCO2)cc1OCC,-14%,–

SMILES,"activity change, negative = decreased lipid storage",Potency
O=C(NC1CCCc2c1cnn2-c1ccc(F)cc1F)C1CCCCN1 (stereo not given),-11.6%,–
O=C(NCCc1ccc2c(c1)OCO2)c1cc2sccc2[nH]1,37.4% [at 38.8 µM],–
CCOc1ccc(CCNC(=O)c2ccccn2)cc1OCC,-36%,–
O=C(Nc1cccc2nn(-c3ccc(F)cc3)cc12)c1ccccn1,55.5%,–
Cc1cc(SCc2sc(-c3ccc(C(F)(F)F)cc3)nc2C)ccc1OCC(=O)O,28%,–
CCOc1ccc(CCNC(=O)c2cc3sccc3n2CCN2CCN(C)CC2)cc1OCC,–,1320 nM (active)
O=C(NC1CCCc2c1cnn2-c1ccc(F)cc1F)c1ccncc1 (stereo not given),63.1%,–
CCOC(=O)C1CCN(C(=O)C(C)(C)NC(=O)Nc2ccc(OC)c(Cl)c2)CC1,-43.9%,–
CN(C)Cc1ccc(-c2nc3cccc4c3n2CCNC4=O)cc1,-43.8%,–
Cc1cn(-c2cc(NC(=O)c3ccc(C)c(Nc4nccc(-c5cccnc5)n4)c3)cc(C(F)(F)F)c2)cn1,-41.8%,–
COc1ccc(-n2ncc3c2CCCC3NC(=O)c2ccccn2)cc1 (stereo not given),11.4%,–
CCOc1ccc(CCNC(=O)c2ccc3[nH]ccc3c2)cc1OCC,8.17% [at 38.8 µM],–
O=C(NC1CCCc2c1cnn2-c1ccc(F)cc1F)c1ccsc1 (stereo not given),55.2%,–
Cc1cc2c(cc1C1(c3ccc(C(=O)O)cc3)CC1)C(C)(C)CCC2(C)C,111%,–
CC(C)(C)OC(=O)NCCOCCOCCOc1cccc(-n2ncc3c2CCCC3NC(=O)c2ccccn2)c1 (stereo not given),47%,–
CCOc1ccc(CCNC(C)=O)cc1OCC,-8.63%,–
O=C(NC1CCCc2c1cnn2-c1ccc(F)cc1F)c1ccn[nH]1 (stereo not given),-26.1%,–
CC(C)(C)OC(=O)NCCOCCOCCOCCn1ncc2c1CCCC2NC(=O)c1ccccn1 (stereo not given),-33.2%,–
CCOC(=O)C1CCN(C(=O)C(C)(C)NC(=O)Nc2ccc3c(c2)CCC3)CC1,-38.5%,–
CCOc1ccc(CCNC(=O)c2cc3sccc3n2Cc2ccccn2)cc1OCC,–,23.5 nM (active)
